From PubChem
BoNT F protease = BoNT/F light chain protease inhibitors, primary screen, biochemical, flow cytometry, MLPCN library; Multiplex microsphere protease cleavage assay; inhibition, % at 10 µM; hit rate 0.22% among 360,000; in the data active = inhibition above about 35%, passing the limit was not always enough
BoNT A protease = BoNT/A light chain protease inhibitors, primary screen, biochemical, flow cytometry, MLPCN library. Botulinum neurotoxin type A light chain protease (Clostridium botulinum A str. ATCC 3502). multiplex microsphere protease substrate cleavage. inhibition, % at 10 µM. hit rate 0.17% among 360,000. AID 588499, 2011; in the data active = inhibition above about 30%
SARS 3CLpro inh = SARS-CoV 3CLpro protease inhibitors, primary screen, biochemical, quenched FRET. recombinant SARS-CoV 3CLpro, quenched FRET peptide cleavage. hit rate 0.14% among 290,000. AID 1706, 2009. inhibition, % at 6 µM. Replicase polyprotein 1ab (Severe acute respiratory syndrome coronavirus), P0C6X7; in the data active = inhibition above about 12%
Anthrax LF prot = Bacillus anthracis LF protease inhibitors, primary screen, biochemical, multiplex microsphere, MLPCN library; Lethal factor (Bacillus anthracis), P15917; multiplex microsphere protease cleavage assay; inhibition, % at 10 µM; hit rate 0.12% among 360,000; AID 588501, 2011; in the data active = inhibition above about 30%
Autofluor counter = counter-screen for toxin protease inhibitors: compound fluorescence. compound autofluorescence counterscreen, microsphere flow cytometry; active compounds read high. fluorescence intensity (test concentration not listed). hit rate 3.1% among 360,000. AID 624483; in the data active = fluorescence intensity above about 16000
CCHF vOTU inh-1 = CCHFV vOTU protease inhibitors, primary screen, biochemical, Pep-AMC substrate, fluorescence; Crimean-Congo hemorrhagic fever virus L polyprotein viral ovarian tumor (vOTU) protease …; hit rate 0.55% among 370,000; inhibition, % at 11.5 µM
CCHF vOTU inh-2 = CCHFV vOTU protease inhibitors, confirmation, biochemical, Pep-AMC substrate, fluorescence | inhibition, % at 11.5 µM | AID 686976, 2013 | shares compounds with CCHF vOTU inh-1 | hit rate 17% among 1,900 | Recombinant CCHFV vOTU
Numbers stand for hits; 0 = inactive; - = no result given. In the library only some 3.9% were active in any assay of this set; here they are far more common. Cut-off read from the data, not from the text of the source, unless noted: active = inhibition above about 30%; inactive = the rest.

SMILES	BoNT F protease	BoNT A protease	SARS 3CLpro inh	Anthrax LF prot	Autofluor counter	CCHF vOTU inh-1	CCHF vOTU inh-2
Cc1ccc(S(=O)(=O)ON2C(=O)c3ccccc3C2=O)c(C)c1	0	0	0	0	0	0	-
CC(C)NC(=O)N(C)C[C@H]1OCCCC[C@@H](C)Oc2ccc(NC(=O)C3CCCCC3)cc2C(=O)N([C@H](C)CO)C[C@@H]1C	0	0	-	0	0	0	-
O=C(Nc1ccc(F)cc1F)C1CCCN1S(=O)(=O)c1cccnc1 (centres undefined)	-	-	-	-	-	0	-
COc1cc(/C=N/Nc2nncn2/N=C/c2ccc(O)c(OC)c2)ccc1O	0	0	0	0	0	100	0
O=C(Nc1ccc2ccccc2c1)NC1CCCCN(Cc2ccc(Cl)cc2)C1=O (centres undefined)	-	-	-	-	-	0	-
CCOc1ccc(C(=O)NC2CCCCCCC2)cc1	0	0	-	0	0	0	-
O=C(NC(=S)Nc1ccccc1N1CCCC1)c1ccccc1Br	0	0	0	0	0	34	30
O=C(C1CCCCC1)n1ccc2ccc(-c3ccc4ccn(Cc5ccccc5)c4c3)cc21	-	-	-	-	-	0	-
Cn1ccc2c(N(Cc3ccccc3)Cc3ccccc3)cc3c(c21)C1CCC3O1 (centres undefined)	0	0	-	0	0	43.5	0
CN1C(=O)C(=Cc2ccc(N3CCOCC3)o2)C(=O)N(C)C1=O	0	0	0	0	0	30	0
Cc1c(C)n(Cc2ccc(-c3ccccc3C(=O)O)cc2)c2ccc(C(=O)N[C@@H](C)c3ccc([N+](=O)[O-])cc3)cc12	-	-	-	-	-	42	0
CC(O)(c1ccc(F)c(F)c1)c1nc(-c2cccc(C(F)(F)F)c2)cs1 (centres undefined)	0	0	-	0	0	39.4	0
Cc1noc(C)c1CSc1ncnc2sc3c(c12)CCCCC3	0	0	0	0	0	0	-
COC(=O)[C@]12C[C@H](CC(=O)NCCC(C)C)C(=O)N(CCC3=CCCCC3)C1=C[C@H](C(C)(C)C)O[C@@H]2C	-	-	-	-	-	30.2	0
Cc1cc2c(c(=O)o1)[C@@]1(C(=O)N(C)c3ccccc31)C1=C(CCCC1=O)O2	-	-	-	-	-	0	-
Cc1cc(C)cc([C@H]2C[C@]34CN(C(=O)OC(C)(C)C)S(=O)(=O)[C@H]3C[C@H]2O4)c1	-	-	-	-	-	0	-
COc1ccc(OC)c(NC(=O)CSc2nc(O)cc(=O)n2CC(C)C)c1	0	0	-	0	0	32.5	0
CCOC(=O)c1sc(-c2ccc(OC)cc2)cc1N	0	0	0	0	0	0	-
COc1ccc2cc([C@H](C)C(=O)OCc3cn(CC(=O)c4ccc(O)cc4)nn3)ccc2c1	0	0	-	0	0	0	-
COc1ccc(C)cc1-n1cnc2sc(C)c(C)c2c1=O	0	0	-	0	0	30	0
Nc1cccc2cc(S(=O)(=O)O)ccc12	0	0	-	0	0	32	37
CCCCCCCCN1C(=O)[C@H](CC(=O)NCc2ccc(OC)c(OC)c2)C[C@@]2(C(=O)OC)CC(C)(C)CC=C12	-	-	-	-	-	37.4	0
OC(c1ccccc1)(c1ccccc1)C1CCN(CCCNc2ccccc2F)CC1	-	-	-	-	-	0	-
CCCCCCCCN1C(=O)[C@@H](CC(=O)NCc2cccs2)C[C@@]2(C(=O)OC)C1=C[C@H](C1CCCC1)O[C@@H]2C	-	-	-	-	-	0	-
CC1(C(=O)NCc2cccc(C(F)(F)F)c2)CCN1CCc1ccccc1 (centres undefined)	0	0	-	0	0	31	0
O=C(CSc1ncnc2c1oc1ccccc12)Nc1cccc(F)c1	0	0	0	0	0	0	-
CC1=C(C(=O)N2CCOCC2)CC(CC(=O)NCCN2CCOCC2)C(=O)N1Cc1ccccc1 (centres undefined)	0	0	-	0	0	30	0
CCOC(=O)CSc1nnc(C)c(=O)[nH]1	0	0	0	0	0	0	-
